Data as given in PubChem BioAssay AID1159580 (chemical genetic matrix, 2015).
“And” between values parts separate entries of the source, which are not always exact repeats. Equal values may be shown once. In all, about 5,500 compounds went through this assay and about 2,000 (36%) were called active. Inconclusive results (about 18%) are left out. No stated cut-off is given here; in the data, active means normalized growth mostly below about 0.91 (no sharp cut-off); inconclusive means no clear call, values can overlap the other calls; inactive means mostly above about 0.92. The list shows a part of the results.

Assay: chemical genetic growth profiling, strain panel (AID 1159580);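 further: tested at 20 µM; growth read once vehicle control cultures reached saturation at 30 °C; 1 = growth at the plate median or of vehicle wells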
Details: S. cerevisiae deletion strains, growth OD

Measured: normalized growth

Cc1c(N(C)C)c(=O)n(-c2ccccc2)n1C
inactive: locus YAL013W, strain DEP1, stronger effect = lower value 0.994 | locus YAL021C, strain ccr4, stronger effect = lower value 0.981 | locus YAL026C, strain drs2, stronger effect = lower value 0.977 | locus YAL030W, strain snc1, stronger effect = lower value 0.982 | locus YBL061C, strain skt5, stronger effect = lower value 1 | locus YBR009C, strain hhf1, stronger effect = lower value 0.976 | locus YBR021W, strain FUR4, stronger effect = lower value 1.01 | locus YBR023C, strain chs3, stronger effect = lower value 0.983 | locus YBR171W, strain sec66, stronger effect = lower value 0.987 | locus YBR229C, strain ROT2, stronger effect = lower value 0.978 | locus YBR231C, strain swc5, stronger effect = lower value 0.99 | locus YBR279W, strain paf1, stronger effect = lower value 0.996 | locus YCL011C, strain gbp2, stronger effect = lower value 1.01 | locus YCL016C, strain dcc1, stronger effect = lower value 0.993 | locus YCL029C, strain bik1, stronger effect = lower value 0.972 | locus YCL061C, strain MRC1, stronger effect = lower value 0.979 | locus YCL069W, strain vba3, stronger effect = lower value 1 | locus YCR088W, strain abp1, stronger effect = lower value 1 | locus YDL005C, strain med2, stronger effect = lower value 0.96 | locus YDL035C, strain GPR1, stronger effect = lower value 0.995 | locus YDL040C, strain nat1, stronger effect = lower value 0.991 | locus YDL074C, strain BRE1, stronger effect = lower value 0.984 | locus YDL101C, strain DUN1, stronger effect = lower value 0.983 | locus YDL134C, strain PPH21, stronger effect = lower value 0.997 | locus YDL185W, strain tfp1, stronger effect = lower value 0.962 | locus YDL192W, strain arf1, stronger effect = lower value 0.98 | locus YDR001C, strain nth1, stronger effect = lower value 0.994 | locus YDR069C, strain doa4, stronger effect = lower value 0.971 | locus YDR101C, strain arx1, stronger effect = lower value 0.99 | locus YDR137W, strain rgp1, stronger effect = lower value 0.986 | locus YDR150W, strain NUM1, stronger effect = lower value 0.993 | locus YDR159W, strain sac3, stronger effect = lower value 0.948 | locus YDR162C, strain NBP2, stronger effect = lower value 0.993 | locus YDR195W, strain ref2 0.934 | locus YDR297W, strain sur2, stronger effect = lower value 1 | locus YDR318W, strain mcm21, stronger effect = lower value 0.989 | locus YDR334W, strain swr1, stronger effect = lower value 0.987 | locus YDR335W, strain msn5, stronger effect = lower value 0.993 | locus YDR388W, stronger effect = lower value 0.998 | locus YDR392W, strain spt3, stronger effect = lower value 1 | locus YDR502C, strain sam2, stronger effect = lower value 0.999 | locus YEL003W, strain gim4, stronger effect = lower value 0.997 | locus YEL037C, strain rad23, stronger effect = lower value 0.998 | locus YEL061C, strain CIN8 (second series), stronger effect = lower value 1.01 | locus YEL061C, strain CIN8, stronger effect = lower value 0.996 | locus YER015W, strain faa2, stronger effect = lower value 0.995 | locus YER016W, strain bim1, stronger effect = lower value 0.999 | locus YER110C, stronger effect = lower value 0.981 | locus YER111C, strain swi4, stronger effect = lower value 0.983 | locus YER155C, strain BEM2 (second series), stronger effect = lower value 0.989 | locus YER155C, strain BEM2, stronger effect = lower value 0.995 | locus YER167W, strain BCK2, stronger effect = lower value 0.99 | locus YFR010W, strain ubp6, stronger effect = lower value 0.986 | locus YGL078C, strain dbp3, stronger effect = lower value 0.997 | locus YGL086W, strain mad1, stronger effect = lower value 1 | locus YGL167C, strain pmr1, stronger effect = lower value 0.982 | locus YGL173C, strain kem1, stronger effect = lower value 0.96 | locus YGL227W, strain vid30, stronger effect = lower value 0.984 | locus YGL240W, strain doc1, stronger effect = lower value 0.972 | locus YGL248W, strain PDE1, stronger effect = lower value 0.998 | locus YGL253W, strain hxk2, stronger effect = lower value 1.02 | locus YGR078C, strain PAC10, stronger effect = lower value 0.985 | locus YGR135W, strain pre9, stronger effect = lower value 0.991 | locus YGR229C, strain SMI1, stronger effect = lower value 0.992 | locus YGR252W, strain gcn5, stronger effect = lower value 1.1 | locus YHR013C, strain ard1, stronger effect = lower value 0.964 | locus YHR027C, strain rpn1, stronger effect = lower value 0.996 | locus YHR030C, strain SLT2, stronger effect = lower value 0.976 and 1.04 | locus YHR079C, strain IRE1 (second series), stronger effect = lower value 0.99 | locus YHR079C, strain IRE1, stronger effect = lower value 1.01 | locus YHR094C, strain hxt1, stronger effect = lower value 0.978 | locus YHR129C, strain ARP1, stronger effect = lower value 0.993 | locus YHR142W, strain chs7, stronger effect = lower value 1.02 | locus YHR200W, strain rpn10, stronger effect = lower value 0.999 | locus YIL066C, strain RNR3, stronger effect = lower value 0.992 | locus YIL073C, strain SPO22, stronger effect = lower value 0.923 | locus YIL125W, strain kgd1, stronger effect = lower value 0.99 | locus YIR030C, strain dcg1, stronger effect = lower value 0.99 | locus YJL092W, strain hpr5, stronger effect = lower value 1 | locus YJL095W, strain BCK1 (second series), stronger effect = lower value 0.997 | locus YJL095W, strain BCK1, stronger effect = lower value 0.966 and 1.04 | locus YJL115W, strain asf1, stronger effect = lower value 0.995 | locus YJL129C, strain trk1, stronger effect = lower value 0.983 | locus YJL134W, strain LCB3, stronger effect = lower value 0.997 | locus YJL154C, strain vps35, stronger effect = lower value 0.987 | locus YJL166W, strain qcr8, stronger effect = lower value 0.982 | locus YJL168C, strain set2, stronger effect = lower value 0.99 | locus YJL187C, strain SWE1 (second series), stronger effect = lower value 0.975 | locus YJR043C, strain POL32, stronger effect = lower value 0.986 | locus YJR066W, strain TOR1, stronger effect = lower value 0.972 | locus YJR075W, strain HOC1, stronger effect = lower value 0.997
